In PubChem BioAssay (NCI) one finds growth data, which are given here for 13 molecules.

About 83,000 compounds went through this panel and 20% of them were active in at least one assay; those are over-represented in the sample as a whole.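 96-well plates, one dose, 48 hours. Percent growth reported; active if below 10.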 Unmarked numbers belong to inactive results. Activity calls are given as the source filed them.

What all share (assay): NCI-60 one-dose screen, 48 h (100 = growth as untreated, 0 = no growth, -100 = all killed)
Common to all, as to settings: 10 µM unless noted

The test system of test [1] is NCI-H23 lung.
Test [2] concerns NCI-H226 lung.
Test [3] deals with NCI-H322M lung.
For test [4], the system named is HOP-62 NSCLC.
Test [5] concerns NCI-H460 lung.
The subject of test [6] is HOP-92 NSCLC.
Test [7] relates to NCI-H522 lung.
In test [8] the test system is A549/ATCC NSCLC.
Test [9] concerns 786-0 renal.
In test [10] the test system is COLO 205 colon.

On to `C=CC(=O)N1CCN(c2cccc(Oc3nccc(Nc4nnc(-c5ccc(Br)cc5)s4)n3)c2)CC1`, for which the growth in test [1] was 79%; in test [2], 88.8%; in test [3], 92.3%; in test [4], 62.2%; in test [5] it was 25.6%; in [6] it was 88.3%. For the same molecule, the growth is -2.86% (active) in test [7], 47.3% in test [8], 73.5% in test [9] and 63.4% in [10].
Turning to `C/C(=N\O)c1ccc(Cl)cc1`, the growth in test [1] is 110%; in [2] it was 106%; in [3], 123%; in [4], 95.7%; in test [5], 112%; in test [6] it was 65.3%. Also, the growth in [7] is 105%; in [8] it was 97.9%; in test [9], 107%; in test [10], 108%.
With `CCOc1ccccc1Cn1ccnc1CCc1c(Cl)c(O)cc(O)c1C(=O)OC`, the growth in [1] is 95.4%; in [2] it was 102%; in [3], 83%; in test [4], 85.9%; in test [5] it was 104%; in test [6], 90.4%. Further, the growth in test [7] is 76.2%; in [8], 87.7%; in test [9], 101%; in test [10], 102%.
As to `C#COc1cccc(Nc2c(C#N)cnc3ncc(NC(=O)CCl)cc23)c1`, the growth in [1] was 59.6% [6.25 µM]; in [2], 57.2% [6.25 µM]; in test [3] it was 53.1% [6.25 µM]; in test [4] it was 32.8% [6.25 µM]; in [5] it was 11.8% [6.25 µM]; in test [6], 54.5% [6.25 µM]. The growth was -69.4% [6.25 µM] (active) in test [7], 31.2% [6.25 µM] in [8], -23.4% [6.25 µM] (active) in [9] and 17.5% [6.25 µM] in [10].
On to `CC(=O)N1N=C(c2ccc(Nc3nc(Nc4ccccc4)nc(Nc4ccccc4)n3)cc2)CC1c1cccc([N+](=O)[O-])c1` (stereo not given), for which the growth was 94.6% in [1]; 113% in [2]; 96.2% in [3]; 78.8% in test [4]; 107% in [5]; 56.8% in [6]. Further, the growth in [7] is 104%; in test [8], 93.3%; in [9], 89.9%; in test [10], 88.1%.
For the molecule `Cn1c(=O)c2nc(/C=C/c3ccccc3)c(=O)[nH]c2n(C)c1=S`, the growth in test [1] is 100%; in test [2], 101%; in [3], 99.7%; in test [4] it was 100%; in test [5] it was 103%; in [6], 98.1%. For the same molecule, the growth is 102% in test [7], 107% in test [8], 99.8% in test [9] and 121% in test [10].
In the case of `CCOC(=O)n1cc(-c2nonc2-c2cn(C(=O)OCC)c3ccc(Br)cc23)c2ccccc21`, the growth was 67.9% in test [1]; 79.4% in test [2]; 70% in test [3]; 72.3% in test [4]; 81.6% in test [5]; 63.2% in [6]. Further, the growth in [7] was 70.6%; in test [8] it was 74.4%; in [9], 90.6%; in test [10] it was 84.2%.
Regarding `Cc1cccc(/C=C2\CN(C(=O)OC(C)(C)C)C/C(=C\c3cccc(C)c3)C2=O)c1`, the growth in test [1] was 92.7%; in [2], 99.6%; in test [3], 95.8%; in test [4], 96.9%; in test [5], 110%; in test [6], 87.3%. For the same molecule, the growth was 63.8% in test [7], 97.4% in [8], 94.6% in test [9] and 115% in test [10].
Turning to `O=C(Nc1cccc2ccccc12)NC1CC1`, the growth was 105% in test [1]; 99.9% in test [2]; 111% in [3]; 89.8% in test [4]; 106% in test [5]; 99% in [6]. The growth was 136% in [7], 103% in test [8], 101% in test [9] and 107% in [10].
As for `CC(C)(Sc1cc(C(C)(C)C)c(O)c(C(C)(C)C)c1)Sc1cc(C(C)(C)C)c(OC(=O)CCCC(=O)O)c(C(C)(C)C)c1`, the growth was 39.9% in test [1]; 66.2% in test [2]; 60.4% in test [3]; 67% in test [4]; 37% in test [5]; 40.2% in test [6]. In addition, the growth in test [7] was 46.4%; in [8] it was 35%; in test [9], 56.1%; in [10], 64.3%.
Consider `CCCCNC(=O)Oc1ccc(/C(=C(/C)Cc2ccc(OC)cc2)c2ccc(OCCN3CCCC3)cc2)cc1`, for which the growth in test [1] is 85.9%; in test [2], 94.7%; in test [3] it was 81.6%; in test [4] it was 79.1%; in test [5] it was 17.7%; in test [6], 49%. In addition, the growth is 55.5% in test [7], 48.7% in test [8], 59.8% in test [9] and -57.4% (active) in test [10].
With `O=C(CSC(=S)n1cnnc1)NC(=O)c1ccccc1`, the growth in test [1] was 102%; in test [2] it was 100%; in test [3], 103%; in test [4] it was 106%; in test [5], 112%; in test [6] it was 101%. Further, the growth in [7] was 92.4%; in [8] it was 114%; in [9], 104%; in test [10], 119%.
For `C=C1C(=O)O[C@H]2[C@H]1CC/C(COC(=O)C(=O)c1cn(C)c3ccc(Cl)cc13)=C\CC[C@@]1(C)O[C@@H]21`, the growth in test [1] was -60.1% (active); in test [2] it was -71.4% (active); in test [3], -68.9% (active); in test [4], -70.1% (active); in [5], -69.8% (active); in test [6] it was -82.9% (active). For the same molecule, the growth is -65.8% (active) in test [7], -62.5% (active) in [8], -97.6% (active) in test [9] and -64.7% (active) in [10].
